Bioassay records: PubChem BioAssay, National Center for Advancing Translational Sciences (NCATS)
Hits are enriched below; roughly 21% of the tested compounds scored in any of these assays.
Pf growth 96h: P. falciparum growth inhibition at 96 hours; P. falciparum luciferase reporter growth, 96 h; Potency, µM (titrated, usually from 28.7 µM), usual class: inhibitors; 320,000 compounds, 6.9% hits; AID 504834
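Plates of compound plus infected erythrocytes (2% hematocrit, 0.05% parasitemia final) incubate 96 hours, 37 C, 5% CO2. Detection reagent added; reduced luminescence from the parasites' luciferase reporter flags inhibition.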
Pf growth 48h: inhibits P. falciparum growth in the first generation, 48 h | P. falciparum luciferase growth in erythrocytes, 48 h | Potency, µM (highest dose often 28.7 µM), hits mostly inhibitors | 310,000 compounds, 5.9% hits
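Luciferase-expressing P. falciparum in infected erythrocytes (2% hematocrit, 0.1% parasitemia final) in RPMI 1640/0.5% Albumax were exposed to compound for 48 hours at 37 C, 5% CO2; growth read as luminescence.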
AMA1 RON2 block: inhibitors of Plasmodium falciparum AMA1-RON2 interaction. Potency, µM (doses to about 58.2 µM), hits mostly inhibitors. AlphaScreen AMA1-biotinylated RON2 peptide binding. 360,000 compounds, 0.2% hits; further: nearly all actives have a fitted effect of over 45% in size
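AMA1 (3D7) with his tag at 25 nM final met compounds first, then biotinylated RON2 peptide at 25 nM; detection used donor plus acceptor beads, 10 µg/mL apiece, read by AlphaScreen after 30 min at room temperature.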
CHX counter: counter-screen for Shiga toxin inhibitors: cycloheximide protein synthesis inhibition; max response, %; 300,000 compounds, 12% hits; cell reporter, cycloheximide protein synthesis inhibition counterscreen; in the data active means max response mostly above about 13%, no sharp cut-off; inactive means mostly below about 14%; further: read at 38.3 µM for the half of the compounds with a filed dose
HCV inhibitor: HCV inhibition | Huh7.5.1 HCVcc-Cre infection, luciferase reporter, 44 h | Potency, µM (doses to about 41.8 µM), hits mostly inhibitors | 340,000 compounds, 3.4% hits | AID 651820
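Cells seeded at 1,000/well and cultured 4 h, then compounds added followed by HCVcc-Cre virus (~0.5 moi). After 44 h further culture, luciferase substrate was added, plates held 15 min at room temperature, and luminescence read for 15 sec.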
Shiga inhibitor: blocks Shiga toxin action in Vero cells; Vero cells, Shiga toxin protein synthesis inhibition reporter; AID 2315; 290,000 compounds, 9.2% hits; inhibition, % at 38.7 µM; in the data active means inhibition mostly above about 28%, no sharp cut-off; inactive means mostly below about 43%
Each line names hits and unclear results; the compound was inactive in the other large screens. Unless noted, the call rests on the fitted dose curve; in most records, active means well fitted curve in the direction sought with a large enough effect; inconclusive means small, poorly fitted or top-dose-only effect, or another doubt; inactive means no such curve, though single readings can be large; an effect the other way counts as inactive or inconclusive.

COc1ccc(N2CCN(CC(=O)N3c4ccccc4CC3C)CC2)cc1 (centres undefined)	AMA1 RON2 block inconclusive
O=C(O)/C=C/C(O)c1ccc(Cl)cc1 (centres undefined)	Pf growth 48h inconclusive (no result: CHX counter, Shiga inhibitor)
COc1ccc(NC(=O)C[C@H]2C(=O)N(c3ccc(OC)cc3)C[C@@H]2C)cc1	none (no result: Pf growth 96h, Pf growth 48h, CHX counter, HCV inhibitor, Shiga inhibitor)
O=C(Nc1ccccc1)c1cc(C2COCCN2C(=O)CCCc2ccccc2)on1 (centres undefined)	none (no result: Pf growth 96h, Pf growth 48h, CHX counter, HCV inhibitor, Shiga inhibitor)
CCOCCCNC(=S)N1CCN(c2nc(-c3ccccc3)cs2)CC1	HCV inhibitor 10µM
COc1ccc(C)cc1S(=O)(=O)NC(C)C(=O)Nc1ccc2c(c1)OCO2 (centres undefined)	Pf growth 96h inconclusive
c1ccc(-c2nc3c4ccccc4ccn3c2CN2CCCCC2)cc1	Pf growth 96h inconclusive, Pf growth 48h inconclusive
C[C@H](CO)N1C[C@H](C)[C@@H](CN(C)S(=O)(=O)c2ccccc2)Oc2c(NC(=O)CCC(F)(F)F)cccc2C1=O	none (no result: Pf growth 96h, Pf growth 48h, CHX counter, Shiga inhibitor)
Cc1ccc(SC(C)C(=O)O/N=C(\N)c2ccncc2)cc1 (centres undefined)	Pf growth 96h inconclusive, Pf growth 48h inconclusive, CHX counter 19.9, HCV inhibitor inconclusive
O=C(Nc1cc(-c2ccccc2)nn1C1CCCCC1)c1ccc(Cl)cc1	HCV inhibitor 2.5µM (no result: Pf growth 96h, Pf growth 48h, CHX counter, Shiga inhibitor)
O=C(CN1CCN(Cc2ccc3c(c2)OCO3)CC1)NCC(F)(F)F	none
CCCCc1cc(=O)oc2c(C)c(OCC(=O)NCC3CCC(C(=O)O)CC3)ccc12 (centres undefined)	Pf growth 96h 10µM
CCCN(CCC)CCCNC(=O)c1cn(CC)c2ccc(S(=O)(=O)N(C)C3CCCCC3)cc2c1=O	Pf growth 96h 10µM, Pf growth 48h 9.3µM, HCV inhibitor inconclusive
O=C(c1cccnc1)N1CCC(Oc2ccc(C(=O)N3CCCC(O)C3)cc2)CC1 (centres undefined)	Pf growth 96h inconclusive
CC(=O)c1ccc(N=Cc2c(O)n(-c3cc(Cl)ccc3N3CCOCC3)c(=O)c3ccccc23)cc1	Pf growth 48h 0.66µM (no result: Pf growth 96h)
Fc1ccc(CCNCc2ccccc2Cl)cc1	CHX counter 22 (no result: Pf growth 48h)
CC(=O)Nc1ccc(S(=O)(=O)N2C(C)CCCC2C)cc1 (centres undefined)	none
COc1ccc(CNC(=O)N2CCc3ccccc3C2)cc1	CHX counter 16, Shiga inhibitor 58
COC(=O)c1ccccc1NC(=O)CN1C(=O)c2ccccc2C1=O	none (no result: Pf growth 96h, Pf growth 48h, CHX counter, Shiga inhibitor)
CN(C)c1ccc(C(CNC(=O)c2ccc(C#N)cc2)c2c[nH]c3ccccc23)cc1 (centres undefined)	Pf growth 96h inconclusive, Pf growth 48h inconclusive, AMA1 RON2 block 14µM, HCV inhibitor inconclusive
O=C(Cc1cccc(F)c1)N1CCCC(CO)(Cc2ccc(F)cc2F)C1 (centres undefined)	none
Oc1[nH]c2ccccc2c1C1=NCCCCC1	Pf growth 96h inconclusive
O=c1c2c(-c3ccccc3)csc2ncn1/N=C/c1cccc([N+](=O)[O-])c1O	AMA1 RON2 block 20µM
Cc1occc1C(=O)N1CCCC(CO)(Cc2ccc(F)cc2F)C1 (centres undefined)	none
O=[N+]([O-])c1ccccc1CNCCCCCO	none (no result: CHX counter, Shiga inhibitor)
Cc1ccc(Nc2ncnc3nc[nH]c23)cc1Cl	CHX counter 50, Shiga inhibitor 63 (no result: Pf growth 48h)
C=CCOC(=O)C(C#N)c1nc2ccccc2nc1N1CCN(c2ccccc2OC)CC1 (centres undefined)	Pf growth 96h 8.28µM, Pf growth 48h 5.86µM, AMA1 RON2 block inconclusive
O=C(Cc1cccc2ccccc12)Nc1ccc(-c2cc3ccccc3oc2=O)cc1	Pf growth 96h inconclusive, Pf growth 48h 12µM, HCV inhibitor inconclusive
CC(C)N(C(=O)CN1C(=O)NC(c2ccccc2)(c2ccccc2)C1=O)C(C)C	Pf growth 96h inconclusive
COc1ccc(NS(=O)(=O)c2ccc(N3CCCC3)c(NC(=S)Nc3cccc(S(=O)(=O)N(C)C)c3)c2)cc1	Pf growth 96h inconclusive, Pf growth 48h inconclusive, CHX counter 33, Shiga inhibitor 63 (no result: AMA1 RON2 block)
Cc1nnc(N/N=C/c2cc([N+](=O)[O-])c(N3CCC(C)CC3)cc2N2CCC(C)CC2)n1N	Pf growth 48h 5.9µM, HCV inhibitor 13µM (no result: Pf growth 96h)
Cc1cc(C(N)=O)c2ccccc2n1	Pf growth 96h inconclusive
CCCC[C@H]1CCCO[C@@](C(=O)NCc2ccc(C)o2)(C(F)(F)F)C1	none (no result: Pf growth 96h, Pf growth 48h, AMA1 RON2 block, HCV inhibitor)
O=C(CSc1ccccc1F)NC(=O)c1ccccc1Br	none (no result: Pf growth 96h, Pf growth 48h, CHX counter, Shiga inhibitor)
COc1ccc(/C=N/NC(=O)CN2CCSCC2)cc1C	CHX counter 18
CC(C)(C)OC(=O)C[C@H]1C/C=C\C[C@H](CC(=O)N[C@H](CO)Cc2ccccc2)C(=O)N[C@@H](Cc2ccccc2)COC1=O	none (no result: Pf growth 96h, Pf growth 48h, CHX counter, Shiga inhibitor)
CCOC(=O)C1(Cc2cccc(OC)c2)CCCN(C(=O)CCc2cccnc2)C1 (centres undefined)	Pf growth 48h inconclusive, CHX counter 46.2, Shiga inhibitor 69.0
COc1ccc(CCC(=O)OCC(=O)Nc2c(C)n(C)n(-c3ccccc3)c2=O)cc1	none (no result: CHX counter, Shiga inhibitor)
Cc1ccc(-c2nc3cccnc3s2)cc1NC(=O)C1c2ccccc2Oc2ccccc21	Pf growth 48h inconclusive, CHX counter 30
c1ccc(CSc2ccc(-c3ccccn3)nn2)cc1	AMA1 RON2 block inconclusive, CHX counter 52, HCV inhibitor inconclusive, Shiga inhibitor 110
Cc1cc(OCCCn2c(CCNC(=O)C3CCCCC3)nc3ccccc32)ccc1Cl	none (no result: Pf growth 96h, Pf growth 48h, AMA1 RON2 block, HCV inhibitor)
CCOc1ccc(S(=O)(=O)N(CC)CC(=O)NCc2ccccn2)cc1C	Pf growth 96h inconclusive
CCCCn1c(N)c(N(CC(C)C)C(=O)c2cc(-c3ccc(F)cc3)nc3ccccc23)c(=O)[nH]c1=O	Pf growth 96h inconclusive, Pf growth 48h 11.7µM (no result: CHX counter, Shiga inhibitor)
Cc1cccc(NC(=O)CNC(=O)c2ccc(S(=O)(=O)NCc3ccco3)cc2)c1C	none (no result: Pf growth 96h, Pf growth 48h, CHX counter, HCV inhibitor, Shiga inhibitor)
COc1ccccc1N(C)S(=O)(=O)c1ccc(Cl)c(C(=O)NCc2cccnc2)c1	Pf growth 48h inconclusive (no result: CHX counter, Shiga inhibitor)
c1ccc(CC2CCN(C3=Nc4cccc5cccc3c45)CC2)cc1	Pf growth 48h inconclusive, AMA1 RON2 block inconclusive, HCV inhibitor 11µM
O=C(Nc1ccccc1C(=O)NCCCN1CCOCC1)c1cccc([N+](=O)[O-])c1	none
Cc1cc(=O)oc2cc(NC(=S)NCc3ccccn3)ccc12	Shiga inhibitor 34
OC[C@@H]1CN(Cc2ccc3c(c2)OCO3)C[C@H](n2cnc3c(N4CCCC4)ncnc32)O1	none (no result: Pf growth 96h, Pf growth 48h, CHX counter, HCV inhibitor, Shiga inhibitor)
O=c1c(-c2ccc3c(c2)OCCO3)coc2cc(OC3OC(CO)C(O)C(O)C3O)ccc12 (centres undefined)	CHX counter 40, Shiga inhibitor 54
CCCOc1ccc(/C=C/C(=O)OCC(=O)N(C)c2c(N)n(Cc3ccccc3)c(=O)[nH]c2=O)cc1OCC	Pf growth 96h inconclusive, HCV inhibitor inconclusive (no result: CHX counter, Shiga inhibitor)
O=C(CN1C(=O)CSc2ncccc21)NCCN1CCOCC1	Pf growth 96h inconclusive (no result: Pf growth 48h)
COCC(C)n1c(C)cc(C(=O)CSc2nc(C)c(C)c(C)n2)c1C (centres undefined)	Pf growth 96h inconclusive, Pf growth 48h inconclusive, HCV inhibitor 10µM
CCOC(=O)c1c(C)nc(C)c(C(=O)OCC)c1-c1ccccc1	none
O=C(C1=C[C@H](C2CCCCC2)C[C@H](OCc2ccc(CO)cc2)O1)N1CCN(Cc2ccccc2)CC1	Pf growth 96h 12µM, Pf growth 48h 5.2µM
CCN(CC)CCCN=Cc1c(O)n(-c2ccccc2C)c(=O)c2ccccc12	Pf growth 96h inconclusive, Pf growth 48h inconclusive
O=C(NCc1cccs1)c1ccc(N2CCCC2=O)cc1	CHX counter 36, Shiga inhibitor 53 (no result: Pf growth 48h)
